The source of these data is PubChem BioAssay (EPA / NIEHS).

Experiment [1] is described as follows: APR_HepG2_NuclearSize_72hr: Apredica 72-hour HepG2 Assay for Nuclear Size (AID 2282925). Conditions: high-content imaging, actives raise or lower the signal. An outline of the steps:
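Compounds (0.39–200 uM, final DMSO 0.5%) were applied to HepG2 for 72 hr. Cells were then formaldehyde-fixed, permeabilized and labelled with Hoechst 33342. Nuclear diameter was quantified from six images per well.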

Experiment [2] can be described thus: ATG_CRE_CIS: Attagene CIS-FACTORIAL HepG2 Assay for human cAMP Responsive Element (CRE) binding protein 3 (AID 2282926). Conditions: HepG2 CRE cis-reporter, Attagene multiplexed mRNA; actives raise or lower the signal. An outline of the steps: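 Induced reporter mRNA from a CRE cis element, measured in HepG2 among many multiplexed units at 24 h. Detection used RT-PCR plus capillary electrophoresis of fluorescent fragments; DMSO served as negative control.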

Experiment [3] concerns the target CCAAT/enhancer-binding protein beta (Homo sapiens) (UniProt P17676). As to the kind of experiment: ATG_C_EBP_CIS: Attagene CIS-FACTORIAL HepG2 Assay for human CCAAT/Enhancer Binding Protein (C/EBP) beta (AID 2282927). Conditions: HepG2 Attagene cis-factorial transcription factor reporter; actives raise or lower the signal. The method in brief:
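Following a 24 h incubation with test chemical, transfected HepG2 cells yielded RNA whose reporter transcripts were quantified by RT-PCR and fluorescent capillary electrophoresis, with DMSO serving as baseline for bidirectional fitting.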

Experiment [4] in a line: ATG_CMV_CIS: Attagene CIS-FACTORIAL HepG2 Assay for human CMV (Internal Marker) (AID 2282928).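 Also: endpoint acts as a background internal control marker rather than a target.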 Conditions: HepG2 CMV promoter reporter, transcription factor profiling; actives raise or lower the signal. An outline of the steps:
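Readout: fluorescent reporter cDNA fragments separated by capillary electrophoresis after RT-PCR and HpaI cut. Cells: HepG2 carrying transfected cis-promoter reporter constructs, dosed 24 h. Endpoint serves as background internal-marker control, fit bidirectionally versus DMSO.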

The nature of experiment [5]: ATG_DR4_LXR_CIS: Attagene CIS-FACTORIAL HepG2 Assay for human Liver X Receptor (LXR), DR4 submotif (AID 2282929). Conditions: HepG2 Attagene DR4 cis-reporter, mRNA transcription; actives raise or lower the signal. The method in brief:
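Transiently transfected HepG2 liver cells; cis-regulated reporters; 24 h dosing. RT-PCR plus CE read-out of reporter mRNA. DMSO baseline, bidirectional curve fitting.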

For experiment [6], the target named is Aryl hydrocarbon receptor (Homo sapiens) (UniProt P35869). Briefly: ATG_Ahr_CIS: Attagene CIS-FACTORIAL HepG2 Assay for human Aryl Hydrocarbon Receptor (Ahr) (AID 2282930). Conditions: HepG2 AhR cis-factorial reporter transcription; actives raise or lower the signal. The method in brief:
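Values derive from bidirectional fitting against DMSO negative control. Underlying signal: cis-element reporter mRNA in transiently transfected HepG2, harvested 24 h post-dose and measured by RT-PCR plus capillary electrophoresis.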

Experiment [7] can be described thus: ATG_AP_1_CIS: Attagene CIS-FACTORIAL HepG2 Assay for human Activator Protein 1 (AP-1) (AID 2282931). Conditions: HepG2 Attagene cis-factorial AP-1 reporter mRNA; actives raise or lower the signal. The method in brief: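 We transfected HepG2 cells transiently with a set of cis-regulated reporter transcription units, dosed them for 24 h, and quantified reporter mRNA via RT-PCR and capillary electrophoresis, scoring gain or loss of signal relative to DMSO.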

Experiment [8] can be described thus: ATG_BRE_CIS: Attagene CIS-FACTORIAL HepG2 Assay for human Bone Morphogenetic Protein (BMP) Response Element (BRE) (AID 2282933). Conditions: HepG2 BMP response element reporter, Attagene transcription factor profiling; actives raise or lower the signal. An outline of the steps: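 HepG2 cells transiently transfected with multiplexed cis-element reporter units were dosed with chemical for 24 h. Reporter mRNA was measured by RT-PCR with fluorescent labelling, HpaI digestion and capillary electrophoresis; bidirectional fitting relative to DMSO.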

Experiment [9] can be described thus: ATG_AP_2_CIS: Attagene CIS-FACTORIAL HepG2 Assay for human Activator Protein 2 (AP-2) (AID 2282932). Conditions: HepG2 AP-2 cis-reporter, Attagene transcription factor profiling; actives raise or lower the signal. An outline of the steps:
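Cells (HepG2) transfected with promoter-driven reporter constructs, treated 24 h. Total RNA reverse-transcribed, reporter cDNA PCR-amplified, FAM-labelled by primer extension, digested, resolved by capillary electrophoresis. Activity fitted both directions versus DMSO.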

Experiment [10] deals with Retinoic acid receptor alpha (Homo sapiens) (UniProt P10276). As to the kind of experiment: ATG_DR5_RAR_CIS: Attagene CIS-FACTORIAL HepG2 Assay for human Retinoic Acid Receptor Alpha (RARE), DR5 submotif (AID 2282934).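 As to AC50: reporter responds to endogenous RAR alpha beta and gamma in HepG2 not RARA alone.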 Conditions: HepG2 Attagene cis-factorial RARE DR5 reporter, mRNA; actives raise or lower the signal. An outline of the steps: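 Endpoint fitted in both directions relative to DMSO as negative control. It reflects DR5 cis-element reporter mRNA induction in transiently transfected HepG2 cells, measured 24 h after dosing through RT-PCR and fluorescent capillary electrophoresis.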
Retinoic acid receptor alpha (Homo sapiens), sequence (P10276 whole entry, looked up): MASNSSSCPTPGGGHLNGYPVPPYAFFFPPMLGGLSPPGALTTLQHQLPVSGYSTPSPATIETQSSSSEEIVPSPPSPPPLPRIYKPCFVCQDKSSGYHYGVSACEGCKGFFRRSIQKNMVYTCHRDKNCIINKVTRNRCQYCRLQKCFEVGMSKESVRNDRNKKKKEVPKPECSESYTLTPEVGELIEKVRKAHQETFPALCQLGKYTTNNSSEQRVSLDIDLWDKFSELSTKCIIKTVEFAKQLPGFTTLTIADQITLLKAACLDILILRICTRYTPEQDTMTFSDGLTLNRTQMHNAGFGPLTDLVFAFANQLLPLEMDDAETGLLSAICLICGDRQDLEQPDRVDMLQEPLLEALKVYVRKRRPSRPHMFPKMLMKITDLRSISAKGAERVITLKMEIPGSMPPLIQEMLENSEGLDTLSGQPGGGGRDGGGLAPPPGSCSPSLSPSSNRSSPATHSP

For orientation: AC50 means the concentration giving half of the maximal activity seen.

Where “and” joins values, the source holds several entries; their conditions need not be identical. Identical values can stand only once. Calls of active or inactive are those of the source. The calls were made as follows: active = hit-call score of the fitted dose curve at least 0.9, where 1 is the maximum; inactive = score below 0.9.

CCAAT/enhancer-binding protein beta (Homo sapiens), sequence (P17676 whole entry, looked up): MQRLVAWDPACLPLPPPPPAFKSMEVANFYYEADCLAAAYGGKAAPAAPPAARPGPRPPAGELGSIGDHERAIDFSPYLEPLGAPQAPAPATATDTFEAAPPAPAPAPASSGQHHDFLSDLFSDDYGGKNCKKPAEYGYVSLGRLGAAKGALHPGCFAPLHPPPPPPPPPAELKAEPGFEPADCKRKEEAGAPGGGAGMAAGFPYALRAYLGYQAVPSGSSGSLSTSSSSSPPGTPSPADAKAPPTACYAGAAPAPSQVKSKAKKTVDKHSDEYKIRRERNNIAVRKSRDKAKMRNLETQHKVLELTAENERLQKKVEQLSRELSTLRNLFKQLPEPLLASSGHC
Aryl hydrocarbon receptor (Homo sapiens), sequence (P35869 whole entry, looked up): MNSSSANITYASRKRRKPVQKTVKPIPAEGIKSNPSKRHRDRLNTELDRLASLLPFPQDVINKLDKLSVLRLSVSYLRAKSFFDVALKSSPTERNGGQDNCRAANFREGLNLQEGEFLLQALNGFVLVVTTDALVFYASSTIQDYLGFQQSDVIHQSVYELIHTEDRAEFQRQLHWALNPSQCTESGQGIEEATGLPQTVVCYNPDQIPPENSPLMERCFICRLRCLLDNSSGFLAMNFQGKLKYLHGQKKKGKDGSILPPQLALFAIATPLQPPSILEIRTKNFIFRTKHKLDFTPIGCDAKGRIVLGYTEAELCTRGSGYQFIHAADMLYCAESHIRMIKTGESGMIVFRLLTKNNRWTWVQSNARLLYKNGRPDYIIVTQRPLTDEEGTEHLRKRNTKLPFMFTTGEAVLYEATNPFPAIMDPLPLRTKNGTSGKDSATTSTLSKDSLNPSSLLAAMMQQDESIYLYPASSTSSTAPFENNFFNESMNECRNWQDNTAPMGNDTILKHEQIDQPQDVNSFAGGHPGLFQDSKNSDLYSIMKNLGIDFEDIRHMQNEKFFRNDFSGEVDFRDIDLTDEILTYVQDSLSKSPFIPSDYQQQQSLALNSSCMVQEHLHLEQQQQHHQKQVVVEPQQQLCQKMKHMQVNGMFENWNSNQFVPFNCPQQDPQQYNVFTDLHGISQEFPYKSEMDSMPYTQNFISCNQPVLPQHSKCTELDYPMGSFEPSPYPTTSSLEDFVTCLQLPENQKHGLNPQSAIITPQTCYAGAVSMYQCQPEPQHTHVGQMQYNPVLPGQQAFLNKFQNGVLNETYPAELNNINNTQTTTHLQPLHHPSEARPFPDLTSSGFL

For `CC(Cc1ccc(OCC(=O)O)cc1)NCC(O)c1csc(C(F)(F)F)n1` (centres undefined), the result in experiment [1], in [2], in [3], in experiment [4], in experiment [5] and in experiment [6] was inactive. Also, the result in [7] and in experiment [8] was inactive.

Take `ClC1=C(Cl)C2(Cl)C3C(Cl)C(Cl)CC3C1(Cl)C2(Cl)Cl` (centres undefined): the result in [1], in [2], in experiment [3], in experiment [9] and in experiment [8] was inactive. Besides, the AC50 in experiment [4] was 48.8 µM (active); in experiment [5] it was 18.1 µM (active); in experiment [7], 48.1 µM (active); in experiment [10], 1.27 µM (active).

For the compound `CCOc1ccc(C(C)(C)COCc2cccc(Oc3ccccc3)c2)cc1`, the result in experiment [1], in [2], in experiment [3], in experiment [4], in experiment [5] and in experiment [6] was inactive. Besides, the result in experiment [7], in [9] and in experiment [8] was inactive.

Consider `ClC(Cl)(Cl)c1ccccc1`, for which the outcome in experiment [1], in experiment [2], in [3], in [4], in [5] and in [6] was inactive. The compound was called inactive in experiment [7] and in experiment [8].

Regarding `CCOP(=S)(Oc1ccc([N+](=O)[O-])cc1)c1ccccc1` (centres undefined), the call in [1], in experiment [2], in experiment [3], in experiment [4], in [6] and in experiment [9] was inactive. Moreover, the compound was called inactive in experiment [10]. Besides, the AC50 in experiment [5] is 28.4 µM (active); in experiment [7], 22.1 µM (active); in experiment [8], 62.6 µM (active).

Consider `c1nc[nH]n1`, for which the call in experiment [1], in [2], in experiment [3], in experiment [4], in experiment [5] and in experiment [6] was inactive. The result in [7], in [9] and in [8] was inactive.

With `CCOP(=S)(OCC)SCSCC`, the compound was classed as inactive in experiment [1], in experiment [2], in experiment [3], in experiment [5], in [6] and in [7]. In addition, the outcome in experiment [9] and in experiment [8] was inactive.

Regarding `CCCCN(CCCC)SN(C)C(=O)Oc1cccc2c1OC(C)(C)C2`, the outcome in experiment [1], in experiment [2], in [3], in experiment [4], in experiment [6] and in experiment [7] was inactive. Moreover, the compound was called inactive in experiment [9] and in [8]. Also, the AC50 in experiment [5] is 100 µM (active).

With `O=P1(N(CCCl)CCCl)NCCCO1` (centres undefined), the outcome in experiment [1], in experiment [2], in experiment [3], in experiment [4], in experiment [5] and in experiment [6] was inactive. Moreover, the compound was called inactive in experiment [7] and in experiment [8].

With `O=[N+]([O-])c1ccc(Cl)c(Cl)c1`, the compound was called inactive in [1], in experiment [2], in [3], in experiment [4], in experiment [5] and in experiment [6]. The compound was called inactive in [7], in experiment [8] and in [10].

Regarding `OCC1CO1` (centres undefined), the call in experiment [1], in experiment [2], in experiment [3], in [4], in experiment [5] and in experiment [6] was inactive. In addition, the compound was classed as inactive in experiment [7], in experiment [9] and in [8].

`Nc1ccc(Cl)cc1`: the compound was called inactive in [1], in [2], in experiment [3], in experiment [4], in [5] and in experiment [6]. Further, the outcome in experiment [7], in experiment [9] and in [8] was inactive.

In the case of `c1ccc(OP(Oc2ccccc2)Oc2ccccc2)cc1`, the compound was called inactive in [1], in experiment [2], in [3], in experiment [5], in experiment [6] and in [7]. In experiment [8], the compound was classed as inactive.

As to `O=C(O)C(F)(F)OC(F)(F)C(F)(F)OC(F)(F)F`, the compound was classed as inactive in experiment [2], in experiment [3], in experiment [4], in experiment [5], in experiment [6] and in experiment [7]. The compound was called inactive in experiment [9], in experiment [8] and in experiment [10].

`NNC(N)=S`: the outcome in experiment [2], in [3], in [4], in experiment [5], in experiment [6] and in experiment [7] was inactive. Further, the outcome in experiment [9], in [8] and in experiment [10] was inactive.

On to `O=S(=O)(F)C(F)(F)C(F)(F)C(F)(F)C(F)(F)C(F)(F)C(F)(F)C(F)(F)C(F)(F)F`, for which the compound was classed as inactive in experiment [2], in experiment [3], in [4], in [5], in experiment [6] and in experiment [7]. Moreover, the result in experiment [9], in experiment [8] and in experiment [10] was inactive.

For the compound `CCCCC(CC)COC(=O)c1c(Br)c(Br)c(Br)c(Br)c1C(=O)OCC(CC)CCCC` (centres undefined), the compound was classed as inactive in [2], in experiment [3], in experiment [4], in experiment [5], in [6] and in [7]. Also, the compound was classed as inactive in [9], in experiment [8] and in [10].

With `O=C(O)C(F)(F)OC(F)(F)C(F)(F)OC(F)(F)C(=O)O`, the compound was classed as inactive in experiment [2], in experiment [3], in [4], in experiment [5], in experiment [6] and in experiment [7]. Besides, the compound was classed as inactive in experiment [9], in [8] and in experiment [10].

On to `O=C(O)CF`, for which the compound was called inactive in [2], in experiment [3], in experiment [4], in experiment [5], in experiment [6] and in experiment [7]. In addition, the compound was called inactive in experiment [9] and in [8].

Regarding `CC(=O)c1ccc(-c2ccccc2)cc1`, the result in experiment [2], in experiment [3], in [4], in experiment [5], in [7] and in experiment [8] was inactive. The compound was classed as inactive in experiment [10]. In experiment [6], the AC50 is 56.5 µM (active).

In the case of `c1ccc2c(c1)sc1ccccc12`, the call in [2], in [3], in experiment [4], in experiment [5], in experiment [6] and in [7] was inactive. Also, the compound was called inactive in experiment [9], in [8] and in experiment [10].

As to `CC(C)CBr`, the result in [2], in experiment [3], in [4], in experiment [5], in experiment [6] and in experiment [7] was inactive. Further, the compound was called inactive in [9], in experiment [8] and in [10].

As to `CCOP(=S)(S)OCC`, the result in experiment [2], in experiment [3], in experiment [4], in experiment [5], in experiment [6] and in experiment [7] was inactive. Moreover, the compound was called inactive in experiment [9], in experiment [8] and in experiment [10].

For `OCC(F)(F)OC(F)(F)C(F)(F)OC(F)(F)C(F)(F)OC(F)(F)CO`, in experiment [2], the AC50 is 35.5 µM (active). Also, the outcome in experiment [3], in experiment [4], in experiment [5], in [6], in experiment [7] and in [9] was inactive. Further, the result in experiment [8] and in experiment [10] was inactive.

`O=C(O)C(F)(OC(F)(F)C(F)(F)C(F)(F)F)C(F)(F)F` (centres undefined): the compound was classed as inactive in [2], in experiment [3], in experiment [4], in experiment [5], in experiment [6] and in experiment [7]. Also, the result in [8] and in experiment [10] was inactive.

Regarding `C/C(=N\NC(=O)Nc1cc(F)cc(F)c1)c1ncccc1C(=O)O`, the compound was called inactive in experiment [2], in [3], in experiment [4], in experiment [5], in experiment [7] and in [9]. In addition, in [8], the outcome was inactive. Moreover, the AC50 in [6] is 57.2 µM (active) and 46.1 µM (active).

Take `O=C(CBr)OCc1ccccc1`: the call in experiment [2], in experiment [3], in experiment [4], in [5], in [6] and in experiment [7] was inactive. Besides, the result in experiment [9], in [8] and in experiment [10] was inactive.
